PubChem BioAssay (NCATS)
Results filed as inconclusive are left out. Calls of active or inactive are those of the source. Unless noted, calls follow the shape of the dose curve; as a rule, active = well fitted curve in the direction sought with a large enough effect; inconclusive = small, poorly fitted or top-dose-only effect, or another doubt; inactive = no such curve, though single readings can be large; an effect the other way counts as inactive or inconclusive.

Tests used:
[1] = NS1 protein of Zika virus - qHTS assay to identify small molecule inhibitors in human HEK 293 cells (AID 1347053);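 also: plate controls were infected untreated cells for no effect and uninfected cells for full effect; nearly all actives have a fitted effect of over 55% in size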
Outline: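 Inhibition of NS1 expression was scored in HEK 293 cells given compound 1 h ahead of MR766 virus (MOI = 0.5). Following 24 h at 37 C, two anti-NS1 antibodies generated a TR-FRET signal, scaled between uninfected and infected controls.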

[2] = target: T1, Tyrosine-protein phosphatase non-receptor type substrate 1 (Homo sapiens) + Leukocyte surface antigen CD47 (Homo sapiens) (UniProt P78324+Q08722); assay: CD47-SIRPalpha protein protein interaction - LANCE assay qHTS validation (AID 1347057; active = well fitted curve in the direction sought with a large enough effect in the signal ratio, with a control signal flat, not every such curve was filed as active; the % refers to the signal ratio; also: 0% is about no effect)
T1 sequence (P78324 whole entry, looked up): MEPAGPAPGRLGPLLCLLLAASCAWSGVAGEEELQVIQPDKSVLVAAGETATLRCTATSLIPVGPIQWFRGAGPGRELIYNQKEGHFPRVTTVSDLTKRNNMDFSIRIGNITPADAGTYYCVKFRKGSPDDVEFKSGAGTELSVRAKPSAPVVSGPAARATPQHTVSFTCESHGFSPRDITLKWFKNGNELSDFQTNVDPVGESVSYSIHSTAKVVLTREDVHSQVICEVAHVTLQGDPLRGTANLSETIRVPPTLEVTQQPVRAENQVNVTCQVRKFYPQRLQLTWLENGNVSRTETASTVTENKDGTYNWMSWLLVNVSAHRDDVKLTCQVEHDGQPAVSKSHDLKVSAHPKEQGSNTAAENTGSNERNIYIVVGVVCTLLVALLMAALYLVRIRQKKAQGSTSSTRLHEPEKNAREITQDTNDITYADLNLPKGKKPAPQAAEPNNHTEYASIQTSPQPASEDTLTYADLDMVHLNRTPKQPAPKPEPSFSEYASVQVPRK
T1 sequence (Q08722 whole entry, looked up): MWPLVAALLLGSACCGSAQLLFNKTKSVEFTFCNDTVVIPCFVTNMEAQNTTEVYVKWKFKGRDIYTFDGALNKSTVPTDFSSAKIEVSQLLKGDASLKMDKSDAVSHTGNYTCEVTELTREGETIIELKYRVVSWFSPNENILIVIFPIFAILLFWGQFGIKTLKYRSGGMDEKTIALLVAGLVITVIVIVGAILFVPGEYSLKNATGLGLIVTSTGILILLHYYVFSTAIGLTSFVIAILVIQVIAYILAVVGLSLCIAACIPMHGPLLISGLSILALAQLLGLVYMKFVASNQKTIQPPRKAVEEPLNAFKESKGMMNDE
Outline: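 First, His-tagged CD47 and Eu-labelled anti-His antibody met the compound for 30 min; next, site-specifically biotinylated SIRPalpha was added for 30 min; finally streptavidin-APC was added before reading the TR-FRET ratio.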

[3] = target: T1, Tyrosine-protein phosphatase non-receptor type substrate 1 (Homo sapiens) + Leukocyte surface antigen CD47 (Homo sapiens); assay: CD47-SIRPalpha protein protein interaction - HTRF assay qHTS validation (AID 1347058; active = well fitted curve in the direction sought with a large enough effect in the signal ratio, not every such curve was filed as active; the % refers to the signal ratio; also: 0% is about no effect)
Outline: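 TR-FRET read (Ch1/Ch2 ratio) of soluble extracellular CD47 and Avi-biotinylated SIRPalpha domains in PBS pH 7.4 with 0.05% IGEPAL; 7-point compound titration. Sequential 30 min room-temperature steps; non-biotinylated SIRPalpha as control inhibitor.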

[4] = target: T1, Tyrosine-protein phosphatase non-receptor type substrate 1 (Homo sapiens) + Leukocyte surface antigen CD47 (Homo sapiens); assay: CD47-SIRPalpha protein protein interaction - Alpha assay qHTS validation (AID 1347059);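 also: bead proximity luminescence from CD47 binding SIRPalpha after compound preincubation with SIRPalpha; % is scaled to controls: 0 for no effect and ±100 for the full control effect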
Outline: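 Soluble extracellular domains: Avi-tag biotinylated SIRPalpha (25 nM) preincubated 30 min RT with compound, then 6His-CD47 (12.5 nM) 30 min; Ni-NTA acceptor and streptavidin donor beads (10 ug/mL) 30 min, AlphaScreen read. PBS pH 7.4, 0.05% IGEPAL.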

[5] = target: Parathyroid hormone/parathyroid hormone-related peptide receptor (Homo sapiens) (UniProt Q03431); assay: qHTS for PTHR1 Agonists: Optimization Screen against the NCGC LOPAC library (AID 1347079);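 also: GloSensor cAMP luminescence in HEK-293 GP2 cells expressing human PTHR1 with IBMX; 0% is about no effect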
Sequence of Parathyroid hormone/parathyroid hormone-related peptide receptor (Homo sapiens) (Q03431 whole entry, looked up): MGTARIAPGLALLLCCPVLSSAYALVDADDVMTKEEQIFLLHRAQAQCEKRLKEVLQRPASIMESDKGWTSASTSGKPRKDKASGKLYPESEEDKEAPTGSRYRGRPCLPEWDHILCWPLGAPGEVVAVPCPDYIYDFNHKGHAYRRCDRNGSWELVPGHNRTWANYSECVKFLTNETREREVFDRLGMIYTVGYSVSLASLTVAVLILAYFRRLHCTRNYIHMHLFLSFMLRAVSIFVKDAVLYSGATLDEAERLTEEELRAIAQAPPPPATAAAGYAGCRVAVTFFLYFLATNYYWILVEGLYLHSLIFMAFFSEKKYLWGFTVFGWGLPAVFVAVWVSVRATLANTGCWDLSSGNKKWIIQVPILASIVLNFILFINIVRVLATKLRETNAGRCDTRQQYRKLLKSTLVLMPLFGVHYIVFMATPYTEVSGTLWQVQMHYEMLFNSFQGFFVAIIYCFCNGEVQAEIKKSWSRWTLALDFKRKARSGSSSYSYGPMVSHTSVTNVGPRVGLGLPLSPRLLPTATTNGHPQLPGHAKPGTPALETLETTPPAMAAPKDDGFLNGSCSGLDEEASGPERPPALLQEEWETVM
Outline: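 Agonist readout: GloSensor cAMP luminescence, read after 15 min at room temperature. HEK-293-derived GP2 line carries PTHR1; compounds tested as a titration for 1 hr at 37C in presence of IBMX. M-PTH (1-15) served as control.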

[6] = target: N-terminal Xaa-Pro-Lys N-methyltransferase 1 (Homo sapiens) (UniProt Q9BV86); assay: qHTS Assay for Inhibitors of N-terminal methyltransferase 1 (NTMT1): LOPAC validation of the NTMT1 SAHH-coupled ThioGlo3 Assay (AID 1347143); also: nearly all actives have a fitted effect of over 70% in size; also: potency is read from the fitted curve at half-maximal effect; as to activity change, negative = inhibition: % is scaled to controls: 0 for no effect and ±100 for the full control effect
Sequence of N-terminal Xaa-Pro-Lys N-methyltransferase 1 (Homo sapiens) (Q9BV86 whole entry, looked up): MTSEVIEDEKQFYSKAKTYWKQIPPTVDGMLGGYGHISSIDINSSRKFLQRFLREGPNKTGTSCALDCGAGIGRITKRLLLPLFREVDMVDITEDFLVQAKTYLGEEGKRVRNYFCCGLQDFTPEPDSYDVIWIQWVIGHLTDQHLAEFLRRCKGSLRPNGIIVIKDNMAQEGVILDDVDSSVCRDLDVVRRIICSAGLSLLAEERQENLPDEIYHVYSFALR
Outline: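 Fluorescence read-out (excitation 340nm, emission 450nm) of SAH-derived thiol, measured via SAHH coupling and ThioGlo3, taken immediately and after a 30 min room-temperature reaction, then normalized to the background read. Enzyme: NTMT1 at 125nM; cofactor SAM 100uM in the added reagent.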

[7] = system: Zika virus NS2B-NS3 protease (unlinked); assay: Optimization of GU AMC qHTS for Zika virus inhibitors: Unlinked NS2B-NS3 protease assay (AID 1347151); also: nearly all actives have a fitted effect of over 80% in size; also: potency is read from the fitted curve at half-maximal effect;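 as to activity change, negative = inhibition: 0% = no-inhibitor control and -100% = no-enzyme control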
Outline: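 In this qHTS, compounds acted on 25 nM unlinked Zika NS2B–NS3 in pH 8.0 Tris/Tween buffer. Cleavage of an AMC peptide ran 15 min at room temperature, to about 20% conversion.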

[8] = system: Zika virus NS2B-NS3 protease; assay: Primary screen GU AMC qHTS for Zika virus inhibitors (AID 1347154);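 also: 0% = no-inhibitor control and -100% = no-enzyme control; nearly all actives have a fitted effect of over 70% in size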
Outline: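 Unlinked Zika NS2B hydrophilic domain/NS3 protease domain noncovalent complex (25 nM final) in 10 mM Tris-HCl pH 8.0, 0.01% Tween 20, with AMC peptide substrate. Fluorescence (ex 340, em 450 nm) change over 15 min, room temperature; percent inhibition fitted to 4-parameter Hill equation.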

[9] = target: Lysine-specific demethylase 5B (Homo sapiens) (UniProt Q9UGL1); assay: Optimization screen for KDM5B Histone Demethylases FDH coupled qHTS against the LOPAC library (AID 1347166); settings: KDM5B demethylation, FDH-coupled NADH fluorescence (FDH is formaldehyde dehydrogenase); at 57.5 µM (top of the series); also: 0% is about no effect
Sequence of Lysine-specific demethylase 5B (Homo sapiens) (Q9UGL1 whole entry, looked up): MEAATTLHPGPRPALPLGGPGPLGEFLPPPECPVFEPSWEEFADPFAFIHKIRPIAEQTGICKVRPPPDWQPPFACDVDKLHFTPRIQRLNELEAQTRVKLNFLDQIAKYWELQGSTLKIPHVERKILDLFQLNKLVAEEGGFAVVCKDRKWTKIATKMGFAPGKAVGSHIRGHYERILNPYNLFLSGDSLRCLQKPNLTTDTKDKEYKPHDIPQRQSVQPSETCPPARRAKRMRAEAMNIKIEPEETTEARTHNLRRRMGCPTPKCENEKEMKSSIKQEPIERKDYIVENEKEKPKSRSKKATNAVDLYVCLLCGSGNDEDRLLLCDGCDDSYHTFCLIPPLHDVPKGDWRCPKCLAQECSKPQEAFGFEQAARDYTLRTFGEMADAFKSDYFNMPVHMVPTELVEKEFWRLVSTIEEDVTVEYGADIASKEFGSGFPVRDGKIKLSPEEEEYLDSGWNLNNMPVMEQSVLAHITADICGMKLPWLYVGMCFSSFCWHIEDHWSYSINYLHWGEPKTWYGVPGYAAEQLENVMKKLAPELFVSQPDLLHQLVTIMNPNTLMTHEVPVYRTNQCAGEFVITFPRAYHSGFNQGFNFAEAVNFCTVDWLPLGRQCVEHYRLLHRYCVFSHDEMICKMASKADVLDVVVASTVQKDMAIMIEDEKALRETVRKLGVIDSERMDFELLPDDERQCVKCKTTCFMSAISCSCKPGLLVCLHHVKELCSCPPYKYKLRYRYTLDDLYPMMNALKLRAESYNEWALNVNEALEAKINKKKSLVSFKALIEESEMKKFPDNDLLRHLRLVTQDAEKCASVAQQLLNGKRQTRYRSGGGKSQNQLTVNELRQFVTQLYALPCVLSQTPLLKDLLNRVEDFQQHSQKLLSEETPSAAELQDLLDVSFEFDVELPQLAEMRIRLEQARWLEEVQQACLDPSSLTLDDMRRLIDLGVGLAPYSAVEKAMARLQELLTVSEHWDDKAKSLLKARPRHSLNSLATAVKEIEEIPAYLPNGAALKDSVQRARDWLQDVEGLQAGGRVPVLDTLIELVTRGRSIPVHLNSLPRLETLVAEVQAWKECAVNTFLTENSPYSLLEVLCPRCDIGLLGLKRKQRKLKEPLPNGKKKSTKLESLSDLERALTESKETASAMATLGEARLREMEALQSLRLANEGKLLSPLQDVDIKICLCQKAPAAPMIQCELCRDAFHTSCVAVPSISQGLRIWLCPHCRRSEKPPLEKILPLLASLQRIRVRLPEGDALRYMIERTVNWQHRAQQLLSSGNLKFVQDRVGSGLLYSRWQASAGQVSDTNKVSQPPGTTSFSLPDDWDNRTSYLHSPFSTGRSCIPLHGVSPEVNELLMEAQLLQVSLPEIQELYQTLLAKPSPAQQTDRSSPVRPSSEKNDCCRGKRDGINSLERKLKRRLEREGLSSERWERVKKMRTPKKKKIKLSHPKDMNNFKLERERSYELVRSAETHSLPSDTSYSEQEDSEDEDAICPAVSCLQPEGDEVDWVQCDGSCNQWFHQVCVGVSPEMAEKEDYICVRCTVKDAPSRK
Outline: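 KDM5BDeltaAP (200nM final) preincubated 10 min with compound, then 12.5uM H3K4Me3, 25uM a-ketoglutarate, ascorbate, Fe(II), NAD+ and FDH added; 50mM HEPES pH 7.5, 0.01% Tween-20. NADH fluorescence (340/450 nm) change over 30 min, room temperature.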

CN[C@H](CC(=O)O)C(=O)O
inactive: Potency [1] | Potency [2] | outcome [3] | Potency [4] | Potency [5] | Potency [6] | Potency [7] | Potency [8] | activity, negative = inhibition [9] -14.8%

CC(C)(C)NCC(O)COc1cccc2[nH]c(=O)[nH]c12 (stereo not given)
inactive: Potency [1] | Potency [2] | outcome [3] | Potency [4] | Potency [5] | Potency [6] | Potency [7] | Potency [8] | activity, negative = inhibition [9] -6.87%

Oc1cc2c(cc1O)C(c1ccccc1)CNCC2 (stereo not given)
active: Potency [6] 44.7 µM
inactive: Potency [1] | Potency [2] | outcome [3] | Potency [4] | Potency [5] | Potency [7] | Potency [8]

N[C@@H](CS(=O)O)C(=O)O
inactive: Potency [1] | Potency [2] | outcome [3] | Potency [4] | Potency [5] | Potency [6] | Potency [7] | Potency [8] | activity, negative = inhibition [9] -4.61%

CCCCOc1cc(CC2CNC(=O)N2)ccc1OC (stereo not given)
inactive: Potency [1] | Potency [2] | outcome [3] | Potency [4] | Potency [5] | Potency [6] | Potency [7] | Potency [8] | activity, negative = inhibition [9] -3.5%

Nn1nnc2ccccc21
inactive: Potency [1] | Potency [2] | outcome [3] | Potency [4] | Potency [5] | Potency [6] | Potency [7]

CSC(=N)N
inactive: Potency [1] | Potency [2] | outcome [3] | Potency [4] | Potency [5] | Potency [6] | Potency [7] | Potency [8] | activity, negative = inhibition [9] -3.96%

CCCN(CCc1ccccc1)C1CCc2c(O)cccc2C1 (stereo not given)
inactive: Potency [1] | Potency [2] | outcome [3] | Potency [4] | Potency [5] | Potency [6] | Potency [7] | Potency [8] | activity, negative = inhibition [9] -0.152%

COc1ccccc1N1CCN(CCCCN2C(=O)c3ccccc3C2=O)CC1
active: Potency [7] 23.8 µM
inactive: Potency [1] | Potency [2] | outcome [3] | Potency [4] | Potency [5] | Potency [6] | Potency [8] | activity, negative = inhibition [9] -4.4%

O=c1oc(Cl)c(Cl)c2ccccc12
active: Potency [6] 50.1 µM
inactive: Potency [1] | Potency [2] | outcome [3] | Potency [4] | Potency [5] | Potency [7]

CCCc1c(-c2ccc(O)cc2)nn(-c2ccc(O)cc2)c1-c1ccc(O)cc1
inactive: Potency [1] | Potency [2] | outcome [3] | Potency [4] | Potency [5] | Potency [6]

N[C@H](C(=O)O)[C@H]1C[C@@H]1C(=O)O
inactive: Potency [1] | Potency [2] | outcome [3] | Potency [4] | Potency [5] | Potency [6] | Potency [7] | Potency [8] | activity, negative = inhibition [9] -7.37%

CCSC(=N)N
inactive: Potency [1] | Potency [2] | outcome [3] | Potency [4] | Potency [5] | Potency [6] | Potency [7] | Potency [8] | activity, negative = inhibition [9] -5.42%

CCCCCCCCCCC/C=C\C(C)(C)/C=C\CCCC(=O)O
inactive: Potency [1] | Potency [2] | outcome [3] | Potency [4] | Potency [5] | Potency [6] | activity change, negative = inhibition [8] 13.4% [at 6.83 µM] | activity, negative = inhibition [9] -18.4%
active: Potency [7] 6.7 µM

NCCCCN=C(N)N
inactive: Potency [1] | Potency [2] | outcome [3] | Potency [4] | Potency [5] | Potency [6] | Potency [7] | Potency [8] | activity, negative = inhibition [9] -1.42%

CCCCCCCCCCCCCCCCCCOC[C@H](COP(=O)([O-])OCC[N+](C)(C)C)OC
inactive: Potency [1] | Potency [2] | outcome [3] | Potency [4] | Potency [5] | Potency [6] | Potency [7] | activity change, negative = inhibition [8] 2.23% [at 6.83 µM] | activity, negative = inhibition [9] 1.42%

COc1cc(C(O)C(=O)O)ccc1O (stereo not given)
inactive: Potency [1] | Potency [2] | outcome [3] | Potency [4] | Potency [5] | Potency [6] | Potency [7] | Potency [8] | activity, negative = inhibition [9] -6.83%

C=CCN1CCc2cc(O)c(O)cc2C(c2ccccc2)C1 (stereo not given)
active: Potency [6] 35.5 µM
inactive: Potency [1] | Potency [2] | outcome [3] | Potency [4] | Potency [5] | Potency [7]

O=C(O)C1=CCNCC1
inactive: Potency [1] | Potency [2] | outcome [3] | Potency [4] | Potency [5] | Potency [6] | Potency [7] | Potency [8] | activity, negative = inhibition [9] -12.8%

CC[N+](CC)(CC)CC(=O)Nc1c(C)cccc1C
inactive: Potency [1] | Potency [2] | outcome [3] | Potency [4] | Potency [5] | Potency [6] | Potency [7] | Potency [8] | activity, negative = inhibition [9] -1.53%

CCCCCCCCCCCCCCC[C@H](O)[C@H](N)CO
inactive: Potency [1] | Potency [2] | outcome [3] | Potency [4] | Potency [5] | Potency [6] | Potency [7]

NCCS(=O)O
inactive: Potency [1] | Potency [2] | outcome [3] | Potency [4] | Potency [5] | Potency [6] | Potency [7] | Potency [8] | activity, negative = inhibition [9] -4.01%

COCc1nc2c([nH]1)c(=O)n(C)c(=O)n2CC(C)C
inactive: Potency [1] | Potency [2] | outcome [3] | Potency [4] | Potency [5] | Potency [6] | Potency [7] | Potency [8] | activity, negative = inhibition [9] -5.87%
